Measurements published in PubChem BioAssay AID624300 (Southern Research Specialized Biocontainment Screening …, 2012).
Among all 2,400 compounds or so, about 360 (15%) were called active.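 How the source made its calls: active means viability falls under 70% at one or more tested concentrations, taken as toxicity; inactive means viability stays over 70% at every dose.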 Not all results are given here. Measured potencies and affinities stand elsewhere.

Assay: HeLa cell cytotoxicity, dose response, cytotoxicity control for MgcRacGAP inhibitor project (AID 624300)
Conditions: CellTiter-Glo luminescence, 24 h; series mostly up to 100 µM

SMILES	outcome
Nc1nc2cc(S(=O)(=O)NC3=NCCCCC3)ccc2s1	inactive
Nc1nc(N)c2[nH]c(=S)[nH]c2n1	inactive
CN(CC(=O)NCc1ccncc1)S(=O)(=O)c1ccc(Cl)cc1	inactive
COC(=O)c1[nH]c2ccc(C)cc2c1NC(=O)Oc1ccccc1	inactive
Nc1ccc(OCCc2ccccc2)cc1	inactive
COc1cccc(OC)c1OCCNC(C)(C)C	inactive
O=[N+]([O-])c1ccccc1OCCNCc1ccccc1	inactive
CC(C)[C@H](N[C@@H](C)c1ccccc1)c1c(O)ccc2ccccc12	inactive
CCn1c(-c2ccccc2)csc1=Nc1ccc(O)cc1	inactive
O=c1[nH][nH]cc1C=Nc1cc(Cl)ccc1O	inactive
CN(C)/C=C1\NC(=S)N(c2ccccc2)C1=O	inactive
CCc1ccc(NC(=O)CNCc2ccc(OC)c(OC)c2)cc1	inactive
CCOc1ccccc1/C=c1\sc2ncnn2c1=O	inactive
Cn1c(=O)[nH]c(N)c(Br)c1=O	inactive
O=C(COc1ccccc1)NCC(=O)N/N=C/c1ccc(O)cc1O	inactive
O=Nc1ccc(NOC(=O)c2ccccc2)cc1	inactive
Nc1ccc2c(c1)Nc1ccccc1CC2	inactive
CCN1CCN(CCOc2ccccc2OCc2ccccc2)CC1	inactive
COc1cc(/C=N/NC(=O)C(C)n2nnc3ccccc32)ccc1O (centres undefined)	inactive
COc1cc(/C=N/Nc2nc(N3CCCC3)nc(N3CCCC3)n2)ccc1O	inactive
Oc1ccc(/C=N/Nc2ncc(Cl)cc2Cl)cc1	inactive
COc1cc(/C=N/Nc2ccc(C(=O)O)cc2)ccc1O	inactive
COc1cc(/C=N/Nc2nc(C)cc(C)n2)ccc1O	inactive
Oc1ccc(/C=N/Nc2ncnc3nc[nH]c23)cc1	inactive
O=C(O)C1CCCCC1C(=O)Nc1ccc(S(=O)(=O)N2CCOCC2)cc1 (centres undefined)	inactive

SMILES	outcome
Cc1ccn2c(=S)[nH]nc2c1	inactive
Oc1cc(Br)ccc1C=Nc1ccc(N2CCCCC2)cc1	inactive
COc1ccccc1CNCC(=O)Nc1ccc(N(C)C)cc1	inactive
O=C(N/N=C/c1ccc(O)cc1)Nc1cccc2nsnc12	inactive
Cc1csc(=O)n1CC(=O)OC(C)C(=O)Nc1ccc(N(C)C)cc1 (centres undefined)	inactive
CCN(Cc1ccccc1)c1ccc(/C=N/N2CCOCC2)cc1	inactive
C=CCn1c(SCC(=O)Nc2ccc(O)cc2)nc2sc(CC)cc2c1=O	inactive
Brc1ccccc1OCCCCCN1CCOCC1	inactive
C=CCNC(=O)CN1CCN(C(c2ccccc2)c2ccccc2)CC1	inactive
COc1ccc(NC2CCCN(C(=O)c3ccc(C(C)=O)s3)C2)cc1 (centres undefined)	inactive
CN=c1scc(C)n1/N=C/c1ccc(O)cc1	inactive
Cc1cc(Br)cc(C=Nc2ccc(N3CCOCC3)cc2)c1O	inactive
O=C(c1cccc(Cl)c1)N1CCN(C2CCCCC2)CC1	inactive
Cc1c(Cl)cccc1NC(=S)Nc1ccc2[nH]c(=O)[nH]c2c1	inactive
Cc1ccc(OCCN2CCN(C)CC2)c([N+](=O)[O-])c1	inactive
O=C(CSc1nnnn1C1CC1)N1CCN(c2ccc(O)cc2)CC1	inactive
CCC(C)N1CCN(C(=O)c2cccs2)CC1 (centres undefined)	inactive
Oc1ccc(Nc2ncnc3c2oc2ccccc23)cc1	inactive
O=c1oc2ccccc2cc1-c1csc(Nc2ccc(O)cc2)n1	inactive
OC1CNc2c(ccc3ccccc23)C1 (centres undefined)	inactive
COc1ccc(OCCOCCN2CCN(C)CC2)cc1	inactive
OCCN1CCN(Cc2ccc3ccccc3c2)CC1	inactive
O=[N+]([O-])c1ccc(N2CCN(CCOCCO)CC2)c([N+](=O)[O-])c1	inactive
CC(CCN1CCN(CCO)CC1)c1ccccc1 (centres undefined)	inactive
COc1ccc(O)c(/C=N/NC(=O)c2c(C)nnn2-c2nonc2N)c1	inactive

SMILES	outcome
c1ccc(CC2CCN(Cc3ccccn3)CC2)cc1	inactive
CCC1(c2ccccc2)NC(=O)N(CC(=O)Nc2ccc(N3CCCC3)cc2C)C1=O (centres undefined)	inactive
CCOC(=O)c1c(C)[nH]c(C(=O)CN2CCN(CC)CC2)c1C	inactive
CCOC(=O)C1=C(C)Nc2ccc(C)cc2S1	inactive
COC(=O)c1cc(NCc2cccs2)ccc1N1CCOCC1	inactive
COc1cc(CNc2ccc(N3CCN(C(C)=O)CC3)cc2)ccc1OCc1ccccc1	inactive
COc1cc(CNc2ccc3[nH]c(=O)[nH]c3c2)ccc1OCc1ccccc1	inactive
O=C(N/N=C/c1ccc(O)c2ccccc12)c1cccnc1	inactive
Cc1nc(N)sc1-c1ccccc1	inactive
COc1cc(Br)c(CNc2cc(C)ccc2C)cc1OC	inactive
COc1ccccc1/C=C1/C(=O)N(c2ccccc2)N=C1C	inactive
Cc1c(N2C(=O)/C(=C\c3ccc(N(C)C)cc3)N(C)C2=S)c(=O)n(-c2ccccc2)n1C	inactive
CC1=NN(c2ccc(C(=O)O)cc2)C(=O)/C1=C\c1ccc(OC(=O)c2cccs2)cc1	inactive
CC1=NN(c2cccc(C(=O)O)c2)C(=O)/C1=C\C=C\c1ccco1	inactive
Cc1ccc(N2C(S)=C(C#N)C(=O)NC2c2ccco2)cc1 (centres undefined)	inactive
CCOc1cc(/C=N/NC(=O)C(=O)N2CCCC2)ccc1O	inactive
Oc1ccc2ccccc2c1Br	inactive
CC[n+]1c(/C=C/N(C)c2ccccc2)oc2ccc(Cl)cc21	inactive
CC(=O)N1CCN(c2ccc(NCc3ccco3)cc2)CC1	inactive
CCN(CC)c1ccc(/C=C2\C(=O)c3ccc(C(=O)O)cc3C2=O)cc1	inactive
O=C(O)c1ccc(COc2ccccc2C=C2C(=O)c3ccccc3C2=O)cc1	inactive
Cc1cc(-c2n[nH]c(=S)n2/N=C/c2ccccc2[N+](=O)[O-])n[nH]1	inactive
Cc1cccn2c(=S)[nH]nc12	inactive
OCC1CCCN(C(=S)Nc2ccc(Nc3ccccc3)cc2)C1 (centres undefined)	inactive
Nc1ccc(Nc2ccncc2)cc1	inactive

SMILES	outcome
Cc1c(O)ccc(NC(=O)/C=C/c2ccccc2)c1C	inactive
Cc1ccc(/C=C/C(=O)Nc2ccc([N+](=O)[O-])c(NC(=O)/C=C/c3ccc(C)o3)c2)o1	inactive
C/C(=N/NC(=O)CSc1nc2ccccc2n1C)c1ccc(O)cc1	inactive
CCOC(=O)C(Cc1ccccc1)C(=O)Nc1ccc(N(CC)CC)cc1 (centres undefined)	inactive
CCOC(=O)/C(C#N)=C\c1ccc(O)c(OC)c1	inactive
CCOc1c(C=C(C#N)C#N)c2ccccc2n1CC	inactive
COc1ccc(NC2CCCN(C(=O)CCCn3cncn3)C2)cc1OC (centres undefined)	inactive
O=C(CNC(=O)C1COc2ccccc2O1)N/N=C/c1ccc(O)cc1O (centres undefined)	inactive
Nc1ccc(Nc2nc(-c3ccncc3)cs2)cc1	inactive
CCCCN(C)CCNC(=O)CSCc1ccc(C)cc1	inactive
O=C(Nc1n[nH]c(=S)s1)c1ccco1	inactive
CN(Cc1ccccc1)Cc1c(O)ccc2ccccc12	inactive
COc1ccc(CN2CCC(C(N)=O)CC2)cc1OCc1ccccc1	inactive
COC(=O)c1cc(NCc2ccccc2F)ccc1N1CCOCC1	inactive
COc1cc2cc(NC(C)=O)cc(NCc3ccccc3)c2cc1OC	inactive
COc1ccc(CN2CCN(Cc3ccc4ccccc4c3)CC2)cc1OC	inactive
Cc1nc2ccc(-c3nc4ccc(N)cc4[nH]3)cc2[nH]1	inactive
Cc1nc(Cc2nnc(SCC(=O)N3CCN(c4ccc(O)cc4)CC3)o2)cs1	inactive
Nc1nc(=S)ss1	inactive
O=c1[nH]c2ccccc2nc1/C=C/c1ccc(O)cc1	inactive
C=CCn1c(N/N=C/c2ccc(O)cc2)nc2ccccc2c1=O	inactive
COc1cc(/C=N/n2c(C)nc3ccccc3c2=O)ccc1O	inactive
COc1cc(/C=N/NC(=O)c2cc(-c3ccccc3OC(C)C)nc3ccccc23)ccc1O	inactive
COc1cc(/C=C/c2ccc3cccc(O)c3n2)ccc1O	inactive
CCCc1nc2ccccc2c(=O)n1/N=C/c1ccc(O)c(O)c1	inactive

SMILES	outcome
COc1cc(/C=C/C(C)=NNc2ccccc2)ccc1O	inactive
COc1cc(/C=C/c2nc3ccccc3c(=O)[nH]2)ccc1O	inactive
O=C(CN1CCN(c2ccc(O)cc2)CC1)NCC(=O)Nc1ccc(F)c(F)c1F	inactive
Cc1cccc(Nc2n[nH]c(=S)s2)c1C	inactive
CN1CCN(CCCNCc2cn(CCC#N)c3ccccc23)CC1	inactive
COc1ccc(NC2CCCN(C(=O)CCc3cccc(F)c3)C2)cc1 (centres undefined)	inactive
COc1cc(C)c(N)cc1C(C)C	inactive
CCOC(=O)c1[nH]c2cc(OC)c(OC)cc2c1N	inactive
COc1ccc(N2CCN(C(C)C(=O)N3CCCC3)CC2)cc1 (centres undefined)	inactive
CC(=O)N1CCN(CC(O)COc2ccc(Br)cc2)CC1 (centres undefined)	inactive
O=C1C2C3C=CC(CC3)C2C(=O)N1/N=C/c1ccc(O)c(O)c1 (centres undefined)	inactive
CCOC(=O)c1[nH]c2ccccc2c1NC(=S)Nc1cccc(C)c1	inactive
COc1ccc(NCc2cc3cc(OC)ccc3[nH]c2=O)cc1	inactive
COc1ccc(OC(=O)COc2cc(C)ccc2C)cc1	inactive
COc1ccc(OC(=O)COc2ccc(C)cc2)cc1	inactive
Nc1c(Cl)ncnc1NCCc1ccc(O)cc1	inactive
CCOC(=O)/C(C#N)=C1\C(=O)N(Cc2ccccc2)c2ccccc21	inactive
COc1ccc(CN2CCN(Cc3c[nH]c4ccccc34)CC2)c(OC)c1	inactive
COc1ccc(OC)c(CN2CCN(Cc3cccc4ccccc34)CC2)c1	inactive
CCOC(=O)N/N=C/c1ccc(N2CCOCC2)s1	inactive
Nc1ccc(-c2nc3ccc(N)cc3o2)cc1	inactive
Nc1ccc2nc(N)sc2c1	inactive
COc1ccccc1CNC(=O)C[C@@H]1C[C@H]2c3cc(N(C)C)ccc3O[C@H]2[C@H](CO)O1	inactive
COc1cc(N2C(=O)C=CC2=O)ccc1N1C(=O)C=CC1=O	inactive
